# This is a sample that favours compounds with a hit; in the whole collection about 19% have one here.
# Lassa entry inh: Lassa virus entry inhibition; Lassa virus pseudotype entry inhibition, cell reporter; Potency, µM (titrated, usually from 37.9 µM), inactives show at the highest dose activity change, negative = inhibition, actives largely listed as inhibitors; actives 1.2% (n = 300,000); AID 540256; calls by dose curve; tested in HEK293 cells; further: potency means the concentration at half of the fitted maximal effect; on the % scale 0 is the no-effect control and ±100 the full control effect; nearly all actives have a fitted effect of over 50% in size
# Pf growth 48h: P. falciparum growth inhibition at 48 hours (one generation); P. falciparum luciferase growth in erythrocytes, 48 h; Potency, µM (highest dose often 28.7 µM), for the others: at the top dose activity change, negative = inhibition, usual class: inhibitors; actives 5.9% (n = 310,000); AID 504832; further: potency means the concentration at half of the fitted maximal effect; on the % scale 0 is the no-effect control and ±100 the full control effect
#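 Luciferase-expressing parasites in RBCs, 2% Hct / 0.1% parasitemia final; RPMI 1640 + 0.5% Albumax; 37 C, 5% CO2, one generation; luminescence read-out, lower signal = inhibition.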
# CHX counter: affects cycloheximide protein synthesis inhibition readout, counter-screen | max response, % | actives 12% (n = 300,000) | AID 2314 | cell reporter, cycloheximide protein synthesis inhibition counterscreen; in the data active means max response mostly above about 13%, no sharp cut-off; inactive means mostly below about 14%; further: read at 38.3 µM for the half of the compounds with a filed dose; 0% is about no effect
# Shiga inhibitor: inhibitors of Shiga toxin in Vero cells; actives 9.2% (n = 290,000); AID 2315; inhibition, % at 38.7 µM; Vero cells, Shiga toxin protein synthesis inhibition reporter; in the data active means inhibition mostly above about 28%, no sharp cut-off; inactive means mostly below about 43%; further: 0% is about no effect
# MARV entry inh: Marburg virus entry inhibition | Marburg virus pseudotyped entry inhibition, cell reporter | Potency, µM (series often up to 37.8 µM), inactives show top-dose activity change, negative = inhibition, usual class: inhibitors | actives 1.8% (n = 300,000) | AID 540276; calls by dose curve; tested in HEK293 cells; further: potency means the concentration at half of the fitted maximal effect; on the % scale 0 is the no-effect control and ±100 the full control effect
# Pf growth 96h: inhibits malaria parasite growth, 96 h; P. falciparum luciferase reporter growth, 96 h; Potency, µM (titrated, usually from 28.7 µM), for inactives: top-dose activity change, negative = inhibition, usual class: inhibitors; actives 6.9% (n = 320,000); AID 504834; further: potency means the concentration at half of the fitted maximal effect; on the % scale 0 is the no-effect control and ±100 the full control effect
#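 Plates of compound plus infected erythrocytes (2% hematocrit, 0.05% parasitemia final) incubate 96 hours, 37 C, 5% CO2. Detection reagent added; reduced luminescence from the parasites' luciferase reporter flags inhibition.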
# Numbers without * were called inactive; ? = inconclusive; . = no result given; ! = a repeat was not active; [ ] = dose if it differs, or a comment. Unless noted, the call rests on the fitted dose curve; in most records, active means well fitted inhibition curve with a large enough effect; inconclusive means small, poorly fitted or top-dose-only effect, or another doubt; inactive means no such curve, though single readings can be large or run the other way.
SMILES,Lassa entry inh,Pf growth 48h,CHX counter,Shiga inhibitor,MARV entry inh,Pf growth 96h
Cc1csc(SCc2nnc(-c3ccccc3Br)o2)n1,-25%,96%,48*,78*,-13%,-13%
CC(=O)NNC(=O)CCC(=O)Nc1ccccc1,-17%[14.3 µM],38%,8,-5,16%,30%
CCOc1ccccc1N(C(=O)CNC(=O)c1ccco1)C(C(=O)NC(C)(C)C)c1ccncc1 (centres undefined),13%,-34%,-2,17,3%,.
COc1ccc2oc(C(=O)N3CCN(C(c4ccccc4)c4ccccc4)CC3)c(C)c2c1,?,3.7µM*,.,.,?,4.7µM*
COc1ccc(/C=C/C(=O)NC(C)(C)C)cc1S(=O)(=O)N1CCOCC1,?,7%,0,-10,7%,-3%
CC(C(=O)O)n1c2ccccc2c2cnn(C)c(=O)c21 (centres undefined),.,1%,-2,-6,.,126%
Cc1cc(=O)[nH]c(-n2[nH]c3c(c2=O)CCCC3)n1,8%,4.1µM*,7,3,-1%,?
CCc1ccccc1NC(=O)CN(C)Cc1nc(N)nc(Nc2ccccc2C)n1,0%,?,-1,12,-4%,-19%
COc1ccc(NC(=O)CC2C(=O)N(c3cccc(OC)c3)C(=O)N2CCC2=CCCCC2)cc1 (centres undefined),11µM*,.,.,.,?,.
Cc1cc(C)cc(NC(=O)C(Cc2ccccc2)NS(=O)(=O)c2ccc3c(c2)c(=O)n(C)c(=O)n3C)c1 (centres undefined),-15%[46.1 µM],.,.,.,?,.
CCCCN(C)C(=O)CCC(=O)Nc1ccc2nc(N3CCOCC3)cc(C)c2c1,14%,23%,29*,20,20%,?
Cc1ccc(CNC(=O)COC(=O)c2cccnc2Cl)cc1,-9%[46.1 µM],.,.,.,?,.
CCOC(=O)c1cn(CC(=O)Nc2ccc3c(c2)OCCO3)nn1,0%,24%,-3,0,5%,11%
O=c1cc(O)c2sc(Nc3ccc(Cl)c(F)c3)nc2[nH]1,-10%,1.7µM*,-3,4,-12%[46.1 µM],5.9µM*
COCCN(C(=O)CCC(=O)Nc1ccccn1)C(C(=O)NC(C)(C)C)c1ccc(OC)cc1 (centres undefined),?,1%,-4,-7,12%[46.1 µM],?
CCOc1ccc(NC(=S)c2ccncc2)cc1,1%,33%,15,26,?,9.3µM*
COc1ccc(-c2cc(C(=O)Nc3ccc(F)cc3F)no2)cc1,9%[46.1 µM],.,-1,1,9%[46.1 µM],?
C/C(=N/NC(=O)c1ccoc1C)c1ccc(NC(=O)c2ccncc2)cc1,-6%,105%,63*,104*,17%,51%
Cn1c(SCc2nc3ccccc3s2)nnc1-c1cccs1,9%,-25%,60*,66*,5%,.
CCOC(=O)CC1C(=O)NCCN1C(=S)Nc1ccccc1 (centres undefined),3%,-2%,8,-8,-18%,4%
O=C1/C(=C/c2ccco2)SC(=S)N1CCC(=O)N1CCCCC1CCO (centres undefined),.,?,11*,16,.,?
COc1ccccc1/C=C/C=N/NC(=O)c1ccccn1,?,358%,23*,56*,?,-2%
O=C(Nc1nnc(S(=O)(=O)N2CCCCC2)s1)c1ccc(F)cc1,2%[46.1 µM],.,.,.,.,.
CCCCCC/C(=N/O)c1ccccn1,6%,12µM*,12,3,?,?
Cc1c(C(=O)N2CCN(c3ccccc3)CC2)sc2ncnc(N3CCC(C)CC3)c12,.,-5%,6,12,.,30%
SMILES,Lassa entry inh,Pf growth 48h,CHX counter,Shiga inhibitor,MARV entry inh,Pf growth 96h
CCOC(=O)C(NC(=O)c1ccccc1)=C(C)C,6%,.,0,16,-16%,-6%
Cc1ccc(OCC(=O)OCCN2C(=O)c3ccccc3C2=O)cc1C,1%,10%,-2,-2,?,1.9µM*
Fc1ccc(NCc2ccccc2F)cc1Cl,-20%,37%,13,38,1%,68%
CCC(=NCc1ccco1)c1c(O)n(C2CCCCC2)c(=O)[nH]c1=O,3.7µM*,?,-4,-4,-2%,?
CCCCOC(=O)Nc1ccc(N2CCCCC2)cc1,8.9µM*,.,43*,94,?,127%
O=C1S/C(=C/c2ccc(N3CCOCC3)o2)C(=O)N1Cc1ccc(F)cc1,1%,?,-2,-10,18%,?
COc1ccc(NC(=S)N(CCc2c(C)[nH]c3ccc(C)cc23)Cc2cccnc2)cc1,-20%,?,-6,-12,-37%,?
CCOc1ccccc1N1CCN(S(=O)(=O)c2ccc(Cl)s2)CC1,-30%,-15%,17*,35*,-28%,.
Cc1ccc(S(=O)(=O)Nc2cccc(-c3ccc(N4CCCCCC4)nn3)c2)c(C)c1,.,51%,42*,88*,.,?
COc1cc(/C=N/NC(=O)c2cccc([N+](=O)[O-])c2)ccc1OCc1ccc(C)cc1,9%,12%,22*,62*,-1%[46.1 µM],0%
CCOC(=O)c1cnn2c1[nH]c(=O)c1ccccc12,5%,31%,-2,-6,-16%,9.3µM*
CCOc1ccc(NC(=O)Cn2c(=O)n(-c3cccc(OC)c3)c(=O)c3c4c(sc32)CCCC4)cc1,3%[46.1 µM],.,.,.,2%[46.1 µM],.
N#Cc1nc(-c2ccco2)oc1N1CCc2ccccc2C1,?,-2%,25*,91*,?,35%
O=C(O)c1nc(Cl)c(Cl)c(N/N=C/c2ccccc2C(F)(F)F)c1Cl,-13%[46.1 µM],0%,1,-4,13%[46.1 µM],?
C/C=C/c1ccc(OCC(=O)OCc2csc(Nc3ccc(C)cc3)n2)c(OC)c1,?,?,44*,91*,?,-73%
C[C@@H]1CN(C2CCN(S(=O)(=O)Cc3ccccc3)CC2)C[C@H](C)O1,.,.,.,.,0%,.
O=C(Cc1cccc2ccccc12)Nc1cc(Cl)ccc1C(=O)O,2%[46.1 µM],21%,-1,-7,1%[46.1 µM],56%
COC(=O)C1=C(c2ccc(C(C)=O)cc2)C[C@@H]2CC[C@H]1N2C(=O)N1CCCC1,.,15%,.,.,.,7%
COCCN1C(=O)N[C@H](c2cccc(C(F)(F)F)c2)C(C(=O)OC)=C1C,4%,4%,-6,-16,9%,-24%
NNC(=O)COc1ccc(-c2n[nH]c(C(F)(F)F)c2-c2ccc(Br)cc2)c(O)c1,20%,9.3µM*,-3,11,-33%,8.3µM*
Cc1ccc(NC(=O)n2ncc3c(C)cccc32)c(C)c1,25%[46.1 µM],117%,38*,34*,?,2%
COc1ccc(C(=O)N2CCCC(CCC(=O)NCc3ccc(F)c(F)c3)C2)o1 (centres undefined),12%,16%,26*,94*,9%[46.1 µM],11%

# Compound activity deposited in PubChem by National Center for Advancing Translational Sciences (NCATS).
